# Experimental data reported in the supplement of paper PMC8728848.
# The sample as a whole holds a higher share of the strongest signals than the screen did.
# Experiments:
# Assay in all cases: glycan array binding signal (z-score within array); higher = stronger binding
# Details in all cases: glycan notation: IUPAC condensed, linker removed
# [1] = molecular target: Fuc(a1-2)Gal(b1-3)GlcNAc(b1-3)[Gal(b1-4)GlcNAc(b1-6)]Gal(b1-4)Glc
# Outline: (§1)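 Glycan array data came from 3228 arrays in the Consortium for Functional Glycomics database, and only arrays with an available protein sequence were kept. Glycan names were put into IUPAC-condensed notation, and columns mapping to the same glycan were averaged. The binding signal is a within-array Z-score, averaged across arrays of one protein sequence run at different concentrations or buffers and across linkers. A negative Z-score can be read as non-binding.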
# [2] = molecular target: Fuc(a1-2)Gal(b1-3)[Fuc(a1-4)]GlcNAc
# Outline: as §1
# [3] = molecular target: Fuc(a1-2)Gal(b1-3)[Fuc(a1-4)]GlcNAc(b1-2)Man(a1-3)[Fuc(a1-2)Gal(b1-3)[Fuc(a1-4)]GlcNAc(b1-2)Man(a1-6)]Man(b1-4)GlcNAc(b1-4)[Fuc(a1-6)]GlcNAc(b1-4)[Fuc(a1-6)]GlcNAc
# Outline: as §1
# [4] = molecular target: Fuc(a1-2)Gal(b1-4)GlcNAc(b1-3)[Fuc(a1-3)[Gal(b1-4)]GlcNAc(b1-6)]Gal(b1-4)Glc
# Outline: as §1
# [5] = molecular target: Fuc(a1-2)Gal(b1-4)[Fuc(a1-3)]GlcNAc(b1-3)Gal(b1-4)[Fuc(a1-3)]GlcNAc(b1-3)Gal(b1-4)[Fuc(a1-3)]GlcNAc
# Outline: as §1
# [6] = molecular target: Fuc(a1-2)[Gal(a1-3)]Gal(b1-4)GlcNAc(b1-3)GalNAc
# Outline: as §1
# [7] = molecular target: Fuc(a1-3)[Gal(b1-4)]GlcNAc(b1-2)Man(a1-3)[Fuc(a1-3)[Gal(b1-4)]GlcNAc(b1-2)Man(a1-6)]Man(b1-4)GlcNAc(b1-4)GlcNAc
# Outline: as §1
# [8] = molecular target: Gal(a1-3)Gal(b1-3)GlcNAc(b1-2)Man
# Outline: as §1
# [9] = molecular target: Gal(a1-3)Gal(b1-3)GlcNAc(b1-6)GalNAc
# Outline: as §1
# [10] = molecular target: Gal(a1-3)Gal(b1-4)GlcNAc(b1-6)GalNAc
# Outline: as §1
# Gal(b1-4)GlcNAc = molecular target: Gal(b1-4)GlcNAc
# Outline: as §1
# [11] = molecular target: Gal(b1-4)GlcNAc(b1-2)[Gal(b1-4)GlcNAc(b1-4)]Man(a1-3)[GlcNAc(b1-4)][Gal(b1-4)GlcNAc(b1-2)[Gal(b1-4)GlcNAc(b1-6)]Man(a1-6)]Man(b1-4)GlcNAc(b1-4)GlcNAc
# Outline: as §1
# [12] = molecular target: Gal(b1-4)GlcNAc(b1-2)[Gal(b1-4)GlcNAc(b1-6)]Man(a1-6)[GlcNAc(b1-4)][Gal(b1-4)GlcNAc(b1-2)Man(a1-3)]Man(b1-4)GlcNAc(b1-4)GlcNAc
# Outline: as §1
# [13] = molecular target: Gal(b1-4)GlcNAc(b1-3)Gal(b1-4)GlcNAc(b1-3)Gal(b1-4)GlcNAc(b1-3)Gal(b1-4)GlcNAc(b1-2)Man(a1-3)[Gal(b1-4)GlcNAc(b1-3)Gal(b1-4)GlcNAc(b1-3)Gal(b1-4)GlcNAc(b1-3)Gal(b1-4)GlcNAc(b1-2)Man(a1-6)]Man(b1-4)GlcNAc(b1-4)[Fuc(a1-6)]GlcNAc
# Outline: as §1
# [14] = molecular target: Gal(b1-4)GlcNAc(b1-3)Gal(b1-4)GlcNAc(b1-3)Gal(b1-4)GlcNAc(b1-3)Gal(b1-4)GlcNAc(b1-3)Gal(b1-4)GlcNAc(b1-2)Man(a1-3)[Gal(b1-4)GlcNAc(b1-3)Gal(b1-4)GlcNAc(b1-3)Gal(b1-4)GlcNAc(b1-3)Gal(b1-4)GlcNAc(b1-3)Gal(b1-4)GlcNAc(b1-2)Man(a1-6)]Man(b1-4)GlcNAc(b1-4)[Fuc(a1-6)]GlcNAc
# Outline: as §1
# [15] = molecular target: Gal(b1-4)GlcNAc(b1-3)GalNAc
# Outline: as §1
# [16] = molecular target: Gal(b1-4)GlcNAc(b1-6)[Gal(b1-3)]GalNAc
# Outline: as §1
# Gal3S(b1-4)Glc = molecular target: Gal3S(b1-4)Glc
# Outline: as §1
# Gal6S(b1-4)Glc6S = molecular target: Gal6S(b1-4)Glc6S
# Outline: as §1
# GalNAc(b1-4)GlcNAc6S = molecular target: GalNAc(b1-4)GlcNAc6S
# Outline: as §1
# GlcA(b1-6)Gal = molecular target: GlcA(b1-6)Gal
# Outline: as §1
# [17] = molecular target: GlcNAc(a1-4)Gal(b1-4)GlcNAc(b1-3)Gal(b1-4)Glc
# Outline: as §1
# [18] = molecular target: GlcNAc(a1-4)Gal(b1-4)GlcNAc(b1-3)Gal(b1-4)GlcNAc(b1-3)Gal(b1-4)GlcNAc
# Outline: as §1
# [19] = molecular target: GlcNAc(b1-3)Gal(b1-4)GlcNAc(b1-2)[GlcNAc(b1-3)Gal(b1-4)GlcNAc(b1-6)]Man(a1-6)[GlcNAc(b1-3)Gal(b1-4)GlcNAc(b1-2)Man(a1-3)]Man(b1-4)GlcNAc(b1-4)GlcNAc
# Outline: as §1
# [20] = molecular target: GlcNAc(b1-3)Gal(b1-4)GlcNAc(b1-3)Gal(b1-4)GlcNAc(b1-3)Gal(b1-4)GlcNAc(b1-2)[GlcNAc(b1-3)Gal(b1-4)GlcNAc(b1-3)Gal(b1-4)GlcNAc(b1-3)Gal(b1-4)GlcNAc(b1-6)]Man(a1-6)[GlcNAc(b1-3)Gal(b1-4)GlcNAc(b1-3)Gal(b1-4)GlcNAc(b1-3)Gal(b1-4)GlcNAc(b1-2)Man(a1-3)]Man(b1-4)GlcNAc(b1-4)[Fuc(a1-6)]GlcNAc
# Outline: as §1
# [21] = molecular target: GlcNAc(b1-3)Gal(b1-4)GlcNAc(b1-3)Gal(b1-4)GlcNAc(b1-3)Gal(b1-4)GlcNAc(b1-3)Gal(b1-4)GlcNAc(b1-2)Man(a1-3)[GlcNAc(b1-3)Gal(b1-4)GlcNAc(b1-3)Gal(b1-4)GlcNAc(b1-3)Gal(b1-4)GlcNAc(b1-3)Gal(b1-4)GlcNAc(b1-2)Man(a1-6)]Man(b1-4)GlcNAc(b1-4)GlcNAc
# Outline: as §1
# [22] = molecular target: GlcNAc(b1-3)[GlcNAc(b1-6)]Gal(b1-4)GlcNAc
# Outline: as §1
# [23] = molecular target: GlcNAc(b1-4)Gal(b1-4)GlcNAc
# Outline: as §1
binder,measurement,setting,value
Pwp2 (Candida glabrata) (protein) MGSSHHHHHHSSGLVPRGSHMASKNPVELNNVCTFPNDYGRIPGFTVLVGRLGLLISASDYKELLRYPGAFLIATQDTMTTSPNFELTGFPFFTGLYGLTVFPLDLLVELRGYFVPPNSGQYTFTLSDSDDAAIIFLGNPSAFPCGDLQNWPKPSEEDITVTDHLFPSRTLYLIEGVAYPMRIAYYNGIGAGRLNAAFIDPSGTRHTNWEGYIWQYDPCSTCTYS,glycan array binding signal (z-score),[1],-0.594
same,glycan array binding signal (z-score),[2],-0.451
same,glycan array binding signal (z-score),[3],6.32
same,glycan array binding signal (z-score),[4],0.384
same,glycan array binding signal (z-score),[5],-0.086
same,glycan array binding signal (z-score),[6],-0.603
same,glycan array binding signal (z-score),[7],2.54
same,glycan array binding signal (z-score),[8],-0.046
same,glycan array binding signal (z-score),[9],-0.526
same,glycan array binding signal (z-score),[10],-0.281
same,glycan array binding signal (z-score),Gal(b1-4)GlcNAc,-0.286
same,glycan array binding signal (z-score),[11],-0.248
same,glycan array binding signal (z-score),[12],-0.569
same,glycan array binding signal (z-score),[13],3.91
same,glycan array binding signal (z-score),[14],1.62
same,glycan array binding signal (z-score),[15],-0.473
same,glycan array binding signal (z-score),[16],1.6
same,glycan array binding signal (z-score),Gal3S(b1-4)Glc,-0.429
same,glycan array binding signal (z-score),Gal6S(b1-4)Glc6S,-0.419
same,glycan array binding signal (z-score),GalNAc(b1-4)GlcNAc6S,-0.448
same,glycan array binding signal (z-score),GlcA(b1-6)Gal,-0.235
same,glycan array binding signal (z-score),[17],-0.466
same,glycan array binding signal (z-score),[18],-0.42
same,glycan array binding signal (z-score),[19],4.24
same,glycan array binding signal (z-score),[20],5.45
same,glycan array binding signal (z-score),[21],-0.549
same,glycan array binding signal (z-score),[22],-0.141
same,glycan array binding signal (z-score),[23],-0.446
